Molecules are shown by their SMILES. “And” between values parts separate entries of the source, which are not always exact repeats. Equal values may be shown once. Inconclusive results are not listed. Where a call stands in place of a potency, no number is given. Values without a mark were called inactive. The source made the active and inactive calls. Calls come from the whole dose curve; as a rule, active = well fitted inhibition curve with a large enough effect; inconclusive = small, poorly fitted or top-dose-only effect; inactive = flat fitted curve, though single readings scatter.
Potency is the fitted concentration of half-maximal effect.

The nature of this assay: Primary qHTS for inhibitors of nuclear receptor binding SET domain protein 2 (NSD2) in an isogenic RCH-ACV NSD2 p.E1099K mutant (9B) (AID 1645876). Note: nearly all actives have a fitted effect of over 70% in size. The conditions noted are these: RCH-ACV (leukaemia line) NSD2 E1099K (9B) viability, CellTiter-Glo, 72 h; series mostly up to 44.9 µM. (Quantitative high-throughput screening tests each substance at several concentrations.)
`C=C1CCCC2(C)CC3(OC)OC(=O)C(C)=C3CC12` (stereo not given): the Potency entry is “inactive”.

Take `CC1=C(C(=O)O)/C(=C\CO[C@@H]2O[C@H](CO)[C@@H](O)[C@H](O)[C@H]2O)C(OC(=O)/C=C/c2ccc(O)cc2)C1` (stereo not given in full): the Potency result was “inactive”.

For the compound `CC1=C(CO)C(=O)O[C@@H]([C@@H](C)[C@H]2CC[C@H]3[C@@H]4C[C@H]5O[C@]56[C@@H](O)C=CC(=O)[C@]6(C)[C@H]4CC[C@]23C)C1`, the Potency was 448 nM (active) and 263 nM (active).

For the compound `C[C@@H]1O[C@@H](O[C@H]2[C@H](O[C@H]3[C@H](O[C@H]4CC[C@@]5(C)C(CC[C@]6(C)C5CC=C5[C@@H]7CC(C)(C)C[C@@H](O)[C@]7(C)CC[C@]56C)[C@@]4(C)CO)O[C@H](C(=O)O)[C@@H](O)[C@@H]3O)OC[C@H](O)[C@@H]2O)[C@H](O)[C@H](O)[C@H]1O` (stereo not given in full), the activity change, negative = viability loss is 2.23% [at 9.23 µM].

Turning to `CC1CC(O)/C=C/C(O)C(O)CC(=O)Cc2c(Cl)c(O)cc(O)c2C(=O)O1` (stereo not given), the Potency result was “inactive”.

`C[C@@H]1C(=O)O[C@H]2C[C@]34[C@H]5C[C@@H](C(C)(C)C)[C@]36[C@@H](OC(=O)[C@H]6O)O[C@]4(C(=O)O5)[C@]21O`: the Potency entry was “inactive”.

On to `COc1cc(/C=C/C(=O)OC[C@H]2O[C@@](CO)(O[C@H]3O[C@H](CO)[C@@H](O)[C@H](O)[C@H]3O)[C@@H](OC(=O)/C=C/c3ccc(O)c(OC)c3)[C@@H]2O)ccc1O`, for which the Potency entry is “inactive”.

In the case of `COC(=O)c1ccccc1O[C@@H]1O[C@H](CO)[C@@H](O)[C@H](O)[C@H]1O[C@@H]1O[C@@H](C)[C@H](O)[C@@H](O)[C@H]1O`, the Potency entry is “inactive”.

Consider `Cc1[nH]nc(C(F)(F)F)c1Cc1sc2c(c1C(=O)N1C[C@](C)(O)CO1)c(=O)n(C)c(=O)n2C(C)C`, for which the Potency entry was “inactive”.

As for `CC(C)CN(C[C@@H](O)[C@H](Cc1ccccc1)NC(=O)O[C@@H]1CO[C@H]2OCC[C@H]21)S(=O)(=O)c1ccc(N)cc1`, the Potency result is “inactive”.

The record behind these values is PubChem BioAssay (NCATS).
